Assay results from PubChem BioAssay (EPA / NIEHS).
The source made the active and inactive calls. How the source made its calls: active means hit-call score of the fitted dose curve at least 0.9, where 1 is the maximum; inactive means score below 0.9.

Test: CEETOX_H295R_DOC: CeeTox H295R High-throughput Steroidogenesis Assay for DOC (AID 2283439)
Conditions: actives raise or lower the signal
Procedure: CEETOX_H295R is a cell-based, multiplexed-readout assay that uses H295R, a human adrenal gland cell line, with measurements taken at 48 hours after chemical dosing in a 96-well plate.CEETOX_H295R_DOC is one of 23 assay component(s) measured or calculated from the CEETOX_H295R assay. It is designed to make measurements of hormone induction, a form of inducible reporter, as detected with absorbance signals by HPLC-MS-MS technology.Data from the assay component CEETOX_H295R_DOC was analyzed into 1 assay endpoint. This assay endpoint, CEETOX_H295R_DOC, was analyzed with bidirectional fitting relative to DMSO as the negative control and baseline of activity. Using a type of inducible reporter, gain or loss-of-signal activity using HPLC-MS-MS was used to understand synthesis of 11-Deoxycorticosterone in H295R cell line at 48hr of chemical exposure. To generalize the intended target to other relatable targets, this assay endpoint is annotated to the steroid hormone intended target family, where the subfamily is glucocorticoids.
Cell culture and media preparation procedures were conducted in accordance with OECD Test No. 456 guidelines, with minor modifications. H295R cells (ATCC CRL-2128) were expanded for 5 passages and frozen in batches in liquid nitrogen. Prior to the steroidogenesis assay, H295R cells were thawed and passed at least 4 times. The maximum passage was 10. Cells were maintained in a 1:1 mixture of DMEM/F12 supplemented with 5ml/L ITS+ Premix (BD Bioscience) and 12.5 ml/L Nu-Serum (BD Bioscience). After seeding cells into 96-well plates at 50-60% confluency, cells were allowed to adhere overnight. Prior to chemical testing, culture medium was replaced with 175 uL medium containing 10 uM forskolin to stimulate steroidogenesis for 48 hours. Following prestimulation, forskolin medium was replaced with medium containing test chemical solubilized in DMSO (ensuring a final concentration of 0.1% DMSO). Test chemicals were incubated for 48 hours, then the medium was removed and split into 2 vials containing approximately 75uL each, and stored at -80 C prior to hormone analysis. For steroid quantification, media samples were shipped to OpAns, LLC (Durham, NC) on dry ice, and samples were thawed to room temperature prior to liquid-liquid extraction. Steroid hormones were extracted from media samples using methyl tertbutyl ether (MTBE). An extra derivatization with dansyl chloride was included for estrogen (estrone and estradiol) detection only. Steroid hormones were separated by HPLC, eluted using a reverse phase C18 gradient with electrospray positive ionization, followed by quantification by tandem mass spectrometry (MS/MS). Data were acquired on a MassHunter Workstation Acquisition version B03.01 (Agilent Technologies, Inc.) and processed using MassHunter Quantitative Analysis for QQQ. Accuracy was determined for each hormone analyte from 3 standards to determine upper and lower limits of quantification (ULOQ and LLOQ, respectively) using a 7-point standard curve. Precision and accuracy of the extraction and quantification methods were calculated as the percent relative standard deviation (%RSD) of the spiked standards and percent spiked standard recovered, respectively. […] Test medium was removed following chemical exposure, and cell viability was evaluated in the same wells by MTT. MTT procedures were as follows: after removal of test medium, 500 uL of 0.5 mg/ml of 3-[4,5-dimethylthiazol-2-y]2,5-diphenyltetrazoliumbromide solution was added to the cells. Following a 4-hour incubation at 37 C and 5% CO2 to allow formazan-crystal formation, the MTT solution was removed and blue formazan salt crystals were solubilized using 500uL anhydrous isopropanol with shaking for 20 minutes. Absorbance was read at 570 and 650nm using a Packard Fusion microplate reader. Background correction of absorbance units was used to determine percent change relative to controls. […]

Structure (SMILES)	outcome	AC50
OC1CCC(C2CCCCC2)CC1 (stereo unspecified)	inactive	–
CC1=C(/C=C/C(C)=C/C=C/C(C)=C/C(=O)O)C(C)(C)CCC1	–	7.19 µM (active)
CCC(=C(c1ccc(O)cc1)c1ccc(OCCN(C)C)cc1)c1ccccc1	inactive	–
COc1ccc([N+](=O)[O-])cc1N	–	10.6 µM (active)
CCc1ccc(CCOc2ccc(CC3SC(=O)NC3=O)cc2)nc1 (stereo unspecified)	–	19.5 µM (active)
C[C@@H]1C[C@H]2[C@@H]3CCC4=CC(=O)C=C[C@]4(C)[C@@]3(F)[C@@H](O)C[C@]2(C)[C@@]1(O)C(=O)COP(=O)(O)O	inactive	–
NC(=O)N(O)[C@@H]1C=C[C@H](Oc2cccc(Oc3ccc(F)cc3)c2)C1	inactive	–
Nc1cccc2c(N)cccc12	–	2.73 µM (active)
COC(=O)CCCCC(=O)OC	inactive	–
CCCCCCCCC(=O)O	inactive	–
Oc1cccc(O)c1	inactive	–
O=c1c(-c2ccc(O)cc2)coc2cc(O)ccc12	–	3.19 µM (active)
O=C(O)c1ccccc1C(c1ccc(O)cc1)c1ccc(O)cc1	–	6.89 µM (active)
CCCOC(=O)c1ccc(O)cc1	–	26.8 µM (active)
CCCCCCCCCCCCCCCS(=O)(=O)Oc1ccccc1	–	3.8 µM (active)
CCc1nn(C2CCCCC2)c2cc(C3(C#N)CCC(C(=O)O)CC3)ccc12 (stereo unspecified)	inactive	–
